Tau ThT inhib: tau fibrillization inhibition (ThT binding); P10636; Potency, µM (doses to about 57.4 µM), without a hit: top-dose activity, negative = inhibition, actives largely listed as inhibitors; hit rate 2.1% among 270,000; recombinant tau K18 P301L, heparin-induced fibrillization, ThT fluorescence; further: nearly all actives have a fitted effect of over 55% in size
Target sequence (P10636 561-689 P618L limits assumed): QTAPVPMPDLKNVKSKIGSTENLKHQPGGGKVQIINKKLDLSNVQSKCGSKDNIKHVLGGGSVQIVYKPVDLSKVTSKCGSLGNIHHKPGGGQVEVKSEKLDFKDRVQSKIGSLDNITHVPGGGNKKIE
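Aggregation was driven by heparin (20 uM final) acting on recombinant tau […] bearing P301L in 100 mM sodium acetate pH 7; fibrils were detected with Thioflavin T.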
PLK1 PBD inh: inhibitors of human PLK1 polo-box domain binding. Plk1 PBD binding of FITC phosphopeptide, fluorescence polarization. hit rate 2.8% among 360,000. Potency, µM, inactives show max response, negative = inhibition, most hits filed as inhibitors; further: series mostly up to about 57 µM; nearly all actives have a fitted effect of over 65% in size
Target sequence (P53350 whole entry, looked up, the tested form may be a part): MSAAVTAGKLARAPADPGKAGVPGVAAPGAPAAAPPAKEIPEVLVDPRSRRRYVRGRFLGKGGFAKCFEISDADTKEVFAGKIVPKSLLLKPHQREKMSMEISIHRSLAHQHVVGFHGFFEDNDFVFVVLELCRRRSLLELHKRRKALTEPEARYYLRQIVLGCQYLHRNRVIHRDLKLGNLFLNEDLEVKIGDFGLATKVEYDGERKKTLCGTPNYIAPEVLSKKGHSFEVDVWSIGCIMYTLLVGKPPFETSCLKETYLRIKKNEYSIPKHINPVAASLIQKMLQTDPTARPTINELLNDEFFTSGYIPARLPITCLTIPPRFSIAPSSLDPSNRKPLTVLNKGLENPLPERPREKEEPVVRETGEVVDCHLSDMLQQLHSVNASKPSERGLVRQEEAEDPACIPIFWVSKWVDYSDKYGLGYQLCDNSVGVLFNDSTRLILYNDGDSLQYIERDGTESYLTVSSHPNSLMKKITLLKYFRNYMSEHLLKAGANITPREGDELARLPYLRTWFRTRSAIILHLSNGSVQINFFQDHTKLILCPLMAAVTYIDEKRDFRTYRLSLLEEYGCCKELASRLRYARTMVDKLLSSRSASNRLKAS
Sfp inh: Sfp phosphopantetheinyl transferase inhibition. Biochemical Sfp PPTase activity, qHTS. hit rate 3.5% among 310,000. AID 1490. Potency, µM, without a hit: largest response in the series, negative = inhibition, most hits filed as inhibitors;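 further: the enzyme is Sfp with the accession as filed and its product quenches rhodamine fluorescence; 0% = enzyme reaction without inhibitor and -100% = no enzyme wells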
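Compounds were incubated with enzyme (final 15 nM) for 15 min at room temperature before substrate addition started the reaction. Fluorescence at 525 nm excitation, 598 nm emission was recorded immediately and after 30 minutes.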
Tau fluor counter: counter-screen for tau fibril formation inhibitors; tau K18 P301L Alexa594 fluorescence, heparin fibrillization; Potency, µM (titrated, usually from 57.7 µM), without a hit: top-dose activity change, negative = decrease; hit rate 0.93% among 280,000; AID 1463; further: nearly all actives have a fitted effect of over 55% in size
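Human tau K18 P301L (15 uM unlabeled, 0.24 uM Alexa 594-labeled) in 100 mM sodium acetate pH 7 with 20 uM heparin, 6 hr at 37 C. ThT 30 uM added, 1 hr ambient; Alexa 594 FP and total fluorescence read at 555/632 nm.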
Tau fibril FP: inhibitors of human tau fibril formation. hit rate 0.39% among 280,000. Potency, µM (series often up to 57.7 µM), inactives show top-dose activity, negative = inhibition, actives largely listed as inhibitors. K18 P301L tau heparin fibrillization, Alexa594 FP, 6 h. P10636; further: nearly all actives have a fitted effect of over 55% in size
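Steps: dispense K18 P301L tau (15 uM plus 0.24 uM Alexa 594 tracer, final) in pH 7 sodium acetate; add compound; add heparin (20 uM final); incubate 6 hr, 37 C; add ThT (30 uM final); after 1 hr ambient, read FP.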
VDR inhibitor: vitamin D3 receptor (human) inhibition | P11473 | VDR-SRC2-3 peptide fluorescence polarization, 2 h | Potency, µM, for inactives: max response, negative = inhibition, usual class: inhibitors | hit rate 0.93% among 400,000
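Reagent solutions, kept cold and dark, are dispensed first; compounds are then pinned in at 23 nl, plates briefly spun, and incubated 2 h at ambient temperature. Inhibition of VDR–SRC2-3 peptide binding is read by fluorescence polarization.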
An asterisk follows results filed as active; ? = inconclusive; . = no result given; [ ] = dose if it differs, or a comment. Rows were chosen to be rich in hits. Some 6% of all compounds tested hit in one or more screens of this group. The call rests on the fitted dose curve; in most records, active means well fitted curve in the direction sought with a large enough effect; inconclusive means small, poorly fitted or top-dose-only effect, or another doubt; inactive means no such curve, though single readings can be large; an effect the other way counts as inactive or inconclusive. Unless noted, on the % scale 0 is the no-effect control and ±100 the full control effect; potency means the concentration at half of the fitted maximal effect.

SMILES	Tau ThT inhib	PLK1 PBD inh	Sfp inh	Tau fluor counter	Tau fibril FP	VDR inhibitor
CSc1nnc(-c2cc3c(s2)-c2ccccc2CC3)o1	?	-0.5%	17.8µM*	-24.9%	-1.7%	8.2%
C#CCN(Cc1ccco1)C(=O)c1cc(COc2ccc(F)cc2Cl)on1	12.6µM*	-3.4%	12.6µM*	-63.6%	-3.5%[2.34 µM]	-0.8%
Cc1cc(NS(=O)(=O)c2ccccc2)ccc1NS(=O)(=O)c1ccccc1	.	1.8%	.	.	.	2.9%
CC(C)[C@H](/C=C/C[Si](C)(C)C)[C@H](C)C(O)/C=C/CCCOC(=O)C(C)(C)C (stereo not given in full)	.	.	4.6%	.	.	0.6%
O=C(N1CCCCC1)N1CCN(C(c2ccccc2)c2ccccc2)CC1	?	-5.8%	-3.7%	-8.2%	-8.7%	-7.2%
c1ccc(Oc2nc(-c3ccccn3)nc3ccccc23)cc1	?	-4.4%	?	-17.7%	-14.7%	18.8%
COC(=O)c1ccc(-c2noc(CN(Cc3nccn3C)C(C)C)n2)cc1	-2.0%	16.8µM*	10.1%	2.4%	-3.8%	-24.4%
CC1=NN(c2nc(-c3ccc(C)cc3)cs2)C(=O)C1N=Nc1ccccc1O (stereo not given)	2µM*	-23.3%	?	?	10.6%	13.5%
O=C(NCc1cccnc1)c1ccc(NC(=O)c2ccc([N+](=O)[O-])cc2)cc1	.	-4.7%	-5.3%	.	.	-18.4%
CC(C)n1c(=O)c2oc3ccccc3c2n(CC(=O)Nc2ccccc2Cl)c1=O	16.4%	.	.	6.2%	-6.6%	6.3%
CN1CCC(N(C)CC(=O)Nc2ccc3c(c2)OC(F)(F)O3)CC1	-12.3%	-1.2%	50.1µM*	-7.4%	-4.3%	8.9%
Cn1c(=O)c2[nH]c(=S)n(Cc3ccccc3)c2n(C)c1=O	.	0.8%	.	.	.	?
CCOc1ccc2c(c1)-c1c(ssc1=S)C(C)(C)N2C	14.1µM*	?	-23.4%	12.6µM*[quencher]	-2.1%	-17.5%
CCOC(=O)N1CCN(C(=O)CSc2nnc(C3COc4ccccc4O3)o2)CC1 (stereo not given)	?	-29.2%	9.9%	-10.7%	2.8%	-14.4%
CCSc1oc(-c2cccs2)nc1S(=O)(=O)c1ccc(Br)cc1	?	.	.	?	-8.6%	12.6%
Cc1cnc(C(=O)Nc2ccccc2-c2ccc(C)o2)cn1	?	-7.3%	50.1µM*	-18.0%	-5.8%	-4.9%
CCOCCCNC(=O)Cn1cnc2c(cnn2-c2ccc(OC)cc2)c1=O	.	26.7µM*	12.2%	.	.	-24.1%
COC(=O)c1ccccc1NC(=O)Cn1ncc2c(C)n(Cc3ccc(F)cc3)c(C)c2c1=O	?	.	.	-14.9%	-0.2%	16.4%
Cn1c(=O)cc(OCCCC(=O)Nc2ccc(F)cc2)c2ccccc21	2.6%	.	.	-8.2%	-2.9%	1.0%
COc1ccc2nc(NC(=O)c3nc(S(=O)(=O)Cc4ccccc4F)ncc3Cl)sc2c1	7.08µM*	.	.	?	2.4%	-5.4%
Cc1ccc(NC(=O)c2c(NC(=O)c3ccccc3Cl)sc3c2CCC3)cc1	-6.6%	.	.	-17.8%	-2.2%	-8.1%
CCn1c(-c2ccco2)nc2ccccc21	-6.3%	-20.4%	39.8µM*	13.8%	7.8%	-7.6%
O=C(NCc1cccnc1)/C(=C/c1ccc(-c2ccc(Cl)cc2)o1)S(=O)(=O)c1ccccc1	?	?	-12.0%	16.5%	?	22.4µM*
O=C(CCCN1C(=O)/C(=C/c2ccccc2)SC1=S)Nc1cccc(O)c1	?	-3.8%	0.3%	14.1µM*[quencher]	?	-0.3%
CCN(c1ccccc1)c1cc2ccccc2c(=O)[nH]1	.	29.9µM*	-10.4%	.	.	?
SMILES	Tau ThT inhib	PLK1 PBD inh	Sfp inh	Tau fluor counter	Tau fibril FP	VDR inhibitor
Cc1cccc(-c2nsc(SCC(=O)Nc3nccs3)n2)c1	-10.9%	18.9µM*	50.1µM*	-11.3%	-4.2%	-29.2%
Cc1[nH]n(-c2ccccc2)c(=O)c1N=Nc1ccccc1	?	1.1%	15.6%	-6.0%	2.4%	26.6%
Cc1ccc([C@@H]2[C@@H]3C(=O)N(c4ccccc4)C(=O)[C@@H]3[C@]3(C)C(=O)N(Cc4ccccc4)CC(=O)N23)o1	.	-17.3%	8.4%	.	.	-15.8%
Cn1c(=O)n(C)c2cc(/C=C3/NC(=O)N(Cc4ccccc4)C3=O)ccc21	-7.0%	-0.2%	15.0%	-12.6%	1.0%	3.8%
CC(C)CCNC(=O)c1ccc2c(c1)N(Cc1cccc(Cl)c1)C(=O)c1ccccc1S2	0.7%	.	.	-8.1%	-7.8%	1.8%
CCc1nnc(NC(=O)c2sc3nc4c(cc3c2N)CCCCCC4)s1	?	-10.8%	-16.5%	-23.6%	-8.0%	-5.0%
COc1ccc(Br)cc1S(=O)(=O)N1CCCc2ccccc21	.	-8.3%	6.5%	.	.	-12.6%
CCC(=O)Nc1cccc(OCc2cc(=O)n3cc(C)ccc3n2)c1	-11.2%	.	.	-2.5%	7.9%	3.5%
COc1ccc(N2CC(C(=O)Nc3ccc(S(=O)(=O)Nc4nccs4)cc3)CC2=O)c(OC)c1 (stereo not given)	.	-9.2%	.	.	.	-12.0%
O=C(O)/C=C/c1ccc(OCc2cccc(F)c2)cc1	-2.0%	29.9µM*	1.5%	-2.6%	-0.6%	?
CCn1c2ccccc2c2cc(/C=N/n3c(C)nnc3C)ccc21	11.7%	-3.5%	50.1µM*	3.7%	-1.0%	1.1%
CC(C)CCNC(=O)C(c1ccc(O)cc1)N(C(=O)C1COc2ccccc2O1)c1cccc(O)c1 (stereo not given)	-14.9%	18.9µM*	-7.3%	-29.3%	4.4%	6.7%
O=C1C2CC=CCC2C(=O)N1Cc1ccccc1 (stereo not given)	-10.9%	0.0%	13.0%	2.1%	5.9%	5.8%
CCCCCc1cc(=O)oc2c(C(CCN3CCCCC3)c3cc(OC)c(OC)c(OC)c3)c(OC)cc(OC)c12 (stereo not given)	-12.2%	2.3%	79.4µM*	11.1%	2.8%	6.9%
O=C(NNS(=O)(=O)c1ccccc1)c1cccc(F)c1	.	-8.3%	35.5µM*	.	.	-3.8%
CN1CCN(c2ccccc2NC(=O)c2ccc(-c3ccc(Cl)cc3Cl)o2)CC1	?	1.8%	56.2µM*	-23.5%	4.3%	-24.6%
CC[C@H](CC[C@@H](C)C1CC[C@H]2[C@@H]3CC=C4C[C@@H](O)CC[C@]4(C)[C@H]3CC[C@]12C)C(C)C (stereo not given in full)	-3.0%	.	11.5%	-4.5%	-2.3%	3.8%
O=C(O)CCN1C(=O)/C(=C\c2cccc(OCC(=O)Nc3ccc(Cl)cc3)c2)SC1=S	12.6µM*	26.7µM*	-4.5%	-15.5%	-4.1%	14.1µM*
CCOC(=O)CN1CCC(c2cc(-c3ccc(Cl)cc3)n[nH]2)CC1	.	0.3%	-4.3%	.	.	25.8%
COc1ccc2[nH]c(=O)c(CN(CC3CCCO3)C(=S)Nc3cccc(C)c3)cc2c1 (stereo not given)	-3.6%	0.8%	56.2µM*	-28.6%	-7.8%	12.7%
COc1cccc(/C=C/c2nc(C#N)c(NCCc3ccc(OC)c(OC)c3)o2)c1	?	.	.	12.6µM*[quencher]	?	7.9%
COc1ccc(C2Nc3ccccc3NC3=C2C(=O)CC(C)(C)C3)cc1OC (stereo not given)	.	-5.0%	28.1%	.	.	3.3%
C=CCOc1nc2c(c(=O)n(C)c(=O)n2C)n1Cc1ccccc1	0.3%	-17.0%	3.6%	8.4%	?	18.4%
Cc1cc(N=Cc2c(O)n(-c3cccc(C(F)(F)F)c3)c(=O)c3ccccc23)no1	?	-2.5%	63.1µM*	-5.9%	?	-7.1%

Bioassay records as filed in PubChem BioAssay.
